Many of the other results were omitted from the sample, so hits are more common in it than they were.
ERK EGF inh: qHTS Assay for Inhibitors of the ERK Signaling Pathway using a Homogeneous Screening Assay; Stimulation with EGF. HEK293-V1b, EGF-stimulated phospho-ERK AlphaScreen. Potency, µM (titrated, usually from 11.5 µM), actives largely listed as inhibitors. 130,000 compounds, 0.41% hits; note: nearly all actives have a fitted effect of over 55% in size
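HEK293 cells stably expressing V1b receptor, serum-reduced (1% FBS) overnight, pretreated 30 min with compound, then stimulated 5 min with 25 nM EGF; phospho-ERK detected by AlphaScreen SureFire. AC50 from Hill fits, normalized to DMSO and EGF.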
pERK EGF inh: Confirmation Concentration-Response Assay for Inhibitors of the ERK Signaling Pathway using a Homogeneous Screening Assay; Stimulation with EGF | shares compounds with ERK EGF inh | HEK293 EGF-stimulated ERK phosphorylation, AlphaScreen | Potency, µM (series often up to 57.5 µM), actives largely listed as inhibitors | 60 compounds, 60% hits
c-Raf inh: Assay for Inhibitors of the ERK Signaling Pathway using a Homogeneous Screening Assay: c-Raf Inhibition. shares compounds with ERK EGF inh. c-Raf kinase inhibition, homogeneous biochemical assay. activity change, negative = inhibition, % at 76.9 µM. 70 tested, under 10 active. AID 1728, 2009
MEK inh: Assay for Inhibitors of the ERK Signaling Pathway using a Homogeneous Screening Assay: MEK Inhibition; shares compounds with ERK EGF inh; homogeneous MEK kinase activity assay, ERK pathway; Potency, µM (series often up to 76.9 µM), most hits filed as inhibitors; 70 tested, under 10 active; AID 1732, 2009
Target sequence (Q02750 whole entry, looked up): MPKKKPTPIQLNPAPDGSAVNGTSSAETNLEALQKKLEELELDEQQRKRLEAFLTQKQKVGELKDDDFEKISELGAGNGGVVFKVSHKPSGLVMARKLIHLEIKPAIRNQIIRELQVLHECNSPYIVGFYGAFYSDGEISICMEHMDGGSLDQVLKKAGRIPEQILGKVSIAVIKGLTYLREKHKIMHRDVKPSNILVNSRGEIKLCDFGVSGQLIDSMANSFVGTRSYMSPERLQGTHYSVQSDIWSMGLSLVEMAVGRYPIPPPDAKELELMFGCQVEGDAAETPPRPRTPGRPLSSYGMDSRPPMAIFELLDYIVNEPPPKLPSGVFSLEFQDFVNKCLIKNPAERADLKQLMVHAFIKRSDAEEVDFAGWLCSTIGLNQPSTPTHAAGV
Large screens that a line does not name were inactive (follow-up assays come after a bar, where shown). Calls come from the whole dose curve; as a rule, active = well fitted curve in the direction sought with a large enough effect; inconclusive = small, poorly fitted or top-dose-only effect, or another doubt; inactive = no such curve, though single readings can be large; an effect the other way counts as inactive or inconclusive.

CCn1nc(/C=C/c2ccccc2)nc2c(=O)n(C)c(=O)nc1-2	none
CCn1nc(-c2cccs2)nc2c(=O)n(C)c(=O)nc1-2	none (no result: ERK EGF inh) | c-Raf inh inconclusive | MEK inh 0.89µM
C[C@@]12CC(c3ccoc3)OC(=O)C1CC[C@@]1(C)C2C2C=C[C@@]1(O)C(=O)O2 (stereo partly specified)	none
Cc1ccc(N2C(=O)NC(=O)/C(=C\c3cc(C)n(-c4sc5c(c4C#N)CCCC5)c3C)C2=O)cc1	none
CN1C[C@@H](C(=O)N[C@@]2(C)O[C@]3(O)C4CCCN4C(=O)[C@@H](Cc4ccccc4)N3C2=O)C=C2c3cccc4[nH]cc(c34)C[C@@H]21 (stereo partly specified)	none
CC(=O)OC1C[C@H](O[C@@H]2C(O)C[C@H](O[C@@H]3C(O)C[C@@H](OC4CC[C@]5(C)C(CCC6C5CC(O)[C@@]5(C)C(C7=CC(=O)OC7)CC[C@@]65O)C4)OC3C)OC2C)O[C@H](C)[C@H]1O[C@H]1OC(CO)C(O)C(O)C1O (stereo partly specified)	none
O=C1CCCC2C3CC(CN12)C1CCCCN1C3 (stereo unspecified)	none
Cc1cc(/C=C2/C(=O)NC(=O)N(Cc3ccco3)C2=O)c(C)n1-c1ccccc1	none
CC1CC[C@@]2(OC1)O[C@@H]1[C@@H](O)[C@H]3C4CC[C@H]5C[C@@H](O[C@@H]6O[C@H](CO)[C@H](O[C@@H]7O[C@H](CO)[C@@H](O)[C@H](O[C@@H]8OC[C@@H](O)[C@H](O)[C@H]8O)[C@H]7O[C@@H]7O[C@H](CO)[C@@H](O)[C@H](O[C@@H]8O[C@H](CO)[C@@H](O)[C@H](O)[C@H]8O)[C@H]7O)[C@H](O)[C@H]6O)[C@H](O)C[C@]5(C)C4CC[C@]3(C)[C@H]1[C@@H]2C (stereo partly specified)	none
CCN1C(=O)NC(=O)/C(=C/c2cc(C)n(-c3sc(C)c(C)c3C#N)c2C)C1=O	ERK EGF inh inconclusive | pERK EGF inh inactive | c-Raf inh inactive | MEK inh inconclusive
CCCCC/C=C\C/C=C\C/C=C\CCCCC(=O)NCCO	none
CC1CC[C@@]2(OC1)OC1C(O)C3C4CC[C@H]5CC(O[C@@H]6O[C@@H](CO)[C@H](OC7OC(CO)C(O)C(OC8OCC(O)C(O)[C@H]8O)[C@@H]7O[C@@H]7OC(CO)[C@H](O)[C@@H](O[C@@H]8OC(CO)C(O)C(O)C8O)C7O)C(O)C6O)C(O)C[C@]5(C)C4CC[C@]3(C)C1C2C (stereo partly specified)	ERK EGF inh 7.1µM
Cc1cccc(-n2c(-c3cccs3)nc3ccccc3c2=O)c1	none
C/C(O)=C(/C#N)C(=O)Nc1cc(Br)ccc1Br	none

Assay outcomes as filed in PubChem.
